# Screens from PubChem BioAssay.
# Shown are actives, neighbours in structure and some others; about 21% of the full set was active somewhere.
# TDP1 cell CPT – qHTS for Inhibitors of human tyrosyl-DNA phosphodiesterase 1 (TDP1): qHTS in cells in presence of CPT | hit rate 12% among 420,000 | Potency, µM (doses to about 46.2 µM), without a hit: at the highest dose activity change, negative = growth inhibition, actives largely listed as inhibitors | chicken DT40 Tdp1-/-;hTDP1 cells + 20 nM CPT, ATP luminescence, 48 h | AID 686979, 2013; further: potency means the concentration at half of the fitted maximal effect; on the % scale 0 is the no-effect control and ±100 the full control effect; nearly all actives have a fitted effect of over 55% in size
#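 Chicken DT40 Tdp1-/- cells stably complemented with human TDP1 were seeded at 400 cells/well in medium containing 20 nM camptothecin, exposed to pin-transferred compounds, and grown at 37 °C for at least 48 hr. Viability was read as ATP luminescence.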
# D3 ag – qHTS of D3 Dopamine Receptor Agonist: qHTS. D3R DiscoveRx beta-arrestin cells, luminescence, 90 min. hit rate 0.58% among 410,000. D(3) dopamine receptor (Homo sapiens), P35462. max activation, %. AID 652048, 2013; in the data active means max activation above about 30%; further: 0% is about no effect
#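 Agonist-mode cell screen: cells plated at 1500/well and incubated overnight at 37 °C, then exposed to library compounds for 90 min at 37 °C. Detection reagent was added for 30–60 min at room temperature, and luminescence was read.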
# ClpP mod – qHTS Assay for Activators of ClpP; ATP-dependent Clp protease proteolytic subunit (Bacillus subtilis (strain 168)), P80244; purified B. subtilis ClpP, FRET peptide cleavage, 20 min; Potency, µM (top dose mostly 57.5 µM), for inactives: top-dose activity change, negative = active; hit rate 1.9% among 340,000; AID 651965, 2013; active means well fitted falling curve with a large enough effect; inconclusive means small, poorly fitted or top-dose-only effect; inactive means no such curve, though single readings can be large or run the other way; further: potency means the concentration at half of the fitted maximal effect; the source files actives as falling curves though it sought activators and does not explain the sign; nearly all actives have a fitted effect of over 65% in size
# Target sequence (P80244 whole entry, looked up): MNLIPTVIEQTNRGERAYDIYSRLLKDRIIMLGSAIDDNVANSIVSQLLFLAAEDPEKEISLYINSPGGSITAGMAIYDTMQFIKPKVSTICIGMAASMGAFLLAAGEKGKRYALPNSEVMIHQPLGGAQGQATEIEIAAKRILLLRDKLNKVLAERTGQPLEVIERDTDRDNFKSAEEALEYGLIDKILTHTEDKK
#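 FRET quenching reversal measured ClpP activation: 10 microg/mL B. subtilis ClpP at pH 8 with the FRET-FV decapeptide, read at 430 nm after 320 nm excitation. The 20-min minus 0-min signal was scaled between DMSO/no-enzyme wells and ADEP (5.8 microM final).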
# DRD3 antagonist – qHTS of D3 Dopamine Receptor Antagonist: qHTS. D(3) dopamine receptor (Homo sapiens), P35462. D3R cells, DiscoveRx beta-arrestin luminescence, antagonist mode; stronger effect = lower value. max response, negative = inhibition, %. hit rate 2.5% among 360,000. AID 652054, 2013; in the data active means max response below about -50%; inconclusive means no clear call, values can overlap the other calls; further: on the % scale 0 is the no-effect control and ±100 the full control effect
#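 Cells plated overnight at 1500 cells/well, then exposed to library compounds with dopamine controls for 90 minutes at 37 degrees C. DiscoveRx reagent added for 30–60 minutes at room temperature; luminescence read, quantitative HTS format.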
# TDP1 cell noCPT – qHTS for Inhibitors of human tyrosyl-DNA phosphodiesterase 1 (TDP1): qHTS in cells in absence of CPT; DT40 Tdp1-/- hTDP1 cells, no CPT, ATP luminescence, 48 h; Potency, µM (highest dose often 46.2 µM), inactives show at the highest dose activity change, negative = growth inhibition, hits mostly inhibitors; hit rate 15% among 420,000; further: potency means the concentration at half of the fitted maximal effect; on the % scale 0 is the no-effect control and ±100 the full control effect; nearly all actives have a fitted effect of over 55% in size
#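 Chicken DT40 Tdp1-/- cells stably complemented with human TDP1 were seeded at 400 cells/well with DMSO in place of 20 nM camptothecin. After compound pinning, cells grew at least 48 hr at 37 °C; viability read by CellTiter-Glo luminescence.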
# IL1B secr inh – qHTS for Inhibitors of Inflammasome Signaling: IL-1-beta AlphaLISA Primary Screen. hit rate 4.7% among 360,000. THP-1 LPS/ATP IL-1B secretion, AlphaLISA, 16 h; stronger effect = lower value. activity change, % at 57.5 µM. AID 743279, 2014; in the data active means activity change below about -50%; inconclusive means mostly about -30% to -49%; further: on the % scale 0 is the no-effect control and ±100 the full control effect
#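 Secreted IL-1B measured by AlphaLISA bead assay after 16 h compound exposure of THP-1 cells; compounds (final up to 57.5 uM) added 1 h before LPS (250 ng/mL) and ATP (1.25 mM) stimulation; lower signal means less secretion.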
# * = called active by the depositor; i = inactive; ? = inconclusive; . = no result given. Unless noted, the call rests on the fitted dose curve; in most records, active means well fitted inhibition curve with a large enough effect; inconclusive means small, poorly fitted or top-dose-only effect; inactive means flat fitted curve, though single readings scatter.
SMILES,TDP1 cell CPT,D3 ag,ClpP mod,DRD3 antagonist,TDP1 cell noCPT,IL1B secr inh
Cc1ccc(C(=O)c2oc3ccc(Cl)cc3c2NC(=O)CN2CCN(C)CC2)cc1,?,-6,0%,4,21µM*,-57*
COc1ccc(-c2nc(NC(=O)c3n[nH]c(=O)c4ccccc34)sc2C)cc1,21µM*,4,1%,3,9.2µM*,18
Brc1cccc[n+]1CCCCCC[n+]1ccccc1Br,?,.,-2%,.,18µM*,.
CCCN1C(=O)C(O)(c2c(C)[nH]c3ccccc23)c2ccccc21 (configuration not stated),5.2µM*,-5,-1%,3,5.2µM*,0
COc1ccc(C(=O)Nc2cnn(Cc3c(F)cccc3Cl)c2)cc1OC,?,6,-1%,2,-25%,69
O=C(CN1C(=O)NC2(CCCC2)C1=O)Nc1ccccc1C(F)(F)F,5%,-8,.,3,-9%,-6
O=C(O)c1ccc(NC2=C(N3CCOCC3)C(=O)c3ccccc3C2=O)cc1,?,-2,3%,4,?,0
O=C(OCc1ccccc1)N1CCOCCN(C(=O)OCc2ccccc2)CCOCC1,26µM*,2,0%,-8,26µM*,-5
CCOc1ccc(Br)cc1S(=O)(=O)Nc1cccc(-c2ccc(OC)nn2)c1,-82%,7,-1%,.,-71%,.
CC1CCN(CC(=O)Nc2ccccc2Sc2ccccc2)CC1,?,0,-1%,-19,?,5
CN1CCN(C2=C(Cl)C(=O)N(c3cccc(Cl)c3)C2=O)CC1,-9%,-6,-3%,-6,-4%,-25
COc1ccc(/C=C2\SC(=S)N(CCCC(=O)Nc3ccccn3)C2=O)cc1OC,?,-3,0%,0,29µM*,3
OC1(c2ccc(F)cc2)CCN(Cc2cccnc2)CC1,-7%,-5,-22%,-61*,3%,-2
COc1ccc(C2=C(Nc3ccccc3)c3ccccc3C2=O)cc1,-12%,15,0%,-25,?,16
CC(C)(C)OC(=O)N1CCC(C(=O)Nc2ccc(C(=O)NCc3ccccc3)cc2)CC1,16µM*,-10,1%,-25,15µM*,14
COc1cccc(C(C(=O)NC(C)(C)C)N(Cc2ccc(C)cc2)C(=O)CCC(=O)Nc2cc(C)on2)c1OC (configuration not stated),?,-4,.,2,?,-11
COc1ccc(OC)c(N2C(=O)CC(NNC(=O)c3ccc4c(c3)OCO4)C2=O)c1 (configuration not stated),11%,1,.,3,-2%,4
C=CCN(C(=O)C1CSC2(C)CCC(=O)N12)c1nc(-c2ccccc2)cs1 (configuration not stated),18µM*,-17,-2%,3,23µM*,-26
CN(Cc1cccs1)C(=O)Cn1cnc2ccccc2c1=O,3%,1,.,8,10%,15
CCN1C(=O)c2ccccc2S(=O)c2ccc(C(=O)N3CCN(c4ccccc4OC)CC3)cc21 (configuration not stated),?,5,-2%,.,?,.
COc1cc(NC(=O)C2CC(=O)N(Cc3ccco3)C2)c(OC)cc1Cl (configuration not stated),6%,-2,1%,0,-1%,13
